T1: FBXL12, Q9NXK8
T1 chain: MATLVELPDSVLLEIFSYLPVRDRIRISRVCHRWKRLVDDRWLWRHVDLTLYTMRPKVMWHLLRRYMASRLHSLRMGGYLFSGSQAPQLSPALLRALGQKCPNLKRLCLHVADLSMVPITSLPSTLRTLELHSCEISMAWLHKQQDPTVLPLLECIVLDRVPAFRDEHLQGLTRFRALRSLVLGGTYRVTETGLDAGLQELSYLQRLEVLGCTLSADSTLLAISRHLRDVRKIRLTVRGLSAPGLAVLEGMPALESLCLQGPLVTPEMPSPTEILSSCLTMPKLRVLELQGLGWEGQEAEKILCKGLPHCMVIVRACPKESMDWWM

B1: FBXL12_hotspot_23_44 (protein)
chain: MRLLRISLVEKPPEELRAGALYQAEVAALAILEGWEVEIEAEHPEAVAAAHAIARALREVTGKEVKVSRPLKPEERPLAEELLPELIAAIRAAIAAHRAR
B2: FBXL12_hotspot_28_54 (protein)
chain: MKIEVKVSGPKEQVAQRILELLEALKQLVEELKKEYKEVKEKDPEKLPEFEKELEEKLEKIKSIAESLVKQAKELGEEAYKKAKEKAEEVKKAIEELKKA
B3: FBXL12_hotspot_23_46 (protein)
chain: MRTLVIHLTEQSPEEMVKATYYATKLAYLAVKHGWEVVLRASDAVTAMAARIIAEEIERRTGKEVRVEAEERPETAEEAEELRPRFEEAVRKAIEEVEAE
B4: FBXL12_hotspot_28_56 (protein)
chain: AKRTVIVKGPPEQRAELMLKLAKAILEKSKELYKELKKVKDKDEEKVKELLEKLEKLADLAKSLLENAKKTLPKEYEEVVKEIEKLTKEVEKILKEAKKL
B5: FBXL12_hotspot_20_43 (protein)
chain: MLLIRARLVGTREQMITTLRYAAAVVRALAERRRAANDATPEALALLEELARLYEEAAERLEAAPEEEWPAIRAATAAEQARLNERLEAELEAQERERAA
B6: FBXL12_hotspot_23_48 (protein)
chain: MRTLVLSTRGVAPEDREAAARYAAEMIVAAGRAGWRVRVVLQDRESLELAALIAAMARLVTGAEVVVLTDAAEELERLMEERREEARRLVEEARARLDAE
B7: FBXL12_hotspot_20_42 (protein)
chain: MLRLRVGVSEDVEANRGSLLRAAELVEAFADRLAAEFPELAEVIARLRETARRAREAAARLPGLSPEEARALVREMSEEIAEVVEEASRAAEAARARRAA
B8: FBXL12_hotspot_28_52 (protein)
chain: MKVEVRVSGDPEQVAAQLLALLEAMTKIAKELAKELKKTKETDPSKVEEKRKEAEEAAEKIRSMVESILRQAESLSPEQQAQVRAAAEETFKALEELEKT
B9: FBXL12_hotspot_23_47 (protein)
chain: MRTLVLSTFGTAPEDREASLEYAARLIVAAGRHGWRVVVVLEDRSSLELAATIAAMAKLVVGAEVVVKTDAEEELRELMERNRERAAELVAAAEAALAAE
B10: FBXL12_hotspot_28_55 (protein)
chain: MKLEIRVRGPPEEVAKRILELVDAIVEVARQRKEELQRKVEEEGMPEEEARAELEENADRLLSALESLERNAESLPPELREEVLRRIREAREEIERIRKE
B11: FBXL12_hotspot_23_45 (protein)
chain: MRKLVITFAEAPDEEMVKATYYATKLALLAAEHGWEIVLRADNAVTGMAARIVAEAVEKRTGKKVEVIVKEDPSTKERAEKLAPKYEAAVEKAIAEVEAS
B12: FBXL12_hotspot_23_49 (protein)
chain: MRTLRIHLVSRDPEQNRAAARYAAELATRAVLHGWRVVLSGDDRRTVAAAHAVARVVEEVTGKEVEVTEPLHPEEEPLAEELAEELRPVVEAAKAAELAA
B13: FBXL12_hotspot_28_53 (protein)
chain: MKRTVIVRGEPEQVGQQILALLEAITEQAKALKAQLEANKNGDPAVLAELKEKLAKLESILESLKEEAERIRPQLSPELQARIDAAIEAAEKALKAAKAV
B14: FBXL12_hotspot_105_2 (protein)
chain: MARVRVGSTGPRALPLTVAGLAFAIYRGDEEEAERLRREAEALIAKRPAAEELRRLLEEAVALARALRAAAEAGDAAAAAAAAARLAAVIDELARLVEAE
B15: FBXL12_hotspot_23_50 (protein)
chain: MRELVLGIGGRPPEEQRAGALRAAELAAAFRPVADRIVVRLGPGVDGAVAAALRRVLEEDYGAEVLSETPEEAVPPEEVEALVAELRAAAEAAEARRRAA
B16: FBXL12_hotspot_24_51 (protein)
chain: QTITLVVRADLDLDPRDSPEEKRARLRAAVEGFLGSVETGIALADLMAARGRGAVDREAFEAAAAALLAAAEALGEADLAARVRAARARFLAAADRLEAA

Biological target: T1, FBXL12, Q9NXK8
Test: median log2 fold change of GCK-ALFA target abundance (FLAG IP / Myc IP barcode read proportion) (log2 ratio); each designed protein is fused to an ALFA-tag nanobody in HEK293 cells to bring the named protein to FLAG-tagged glucokinase (GCK); Myc marks an untargeted standard; higher = target protein stabilised (more abundant)
Conditions: target protein: 3xFLAG-MCP-GCK-ALFA reporter; HEK293 landing pad (RPLP)
Procedure: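 LABEL-seq trans screen in HEK293 landing-pad cells. Each de novo designed 100-aa effector handle, binding the indicated effector (E3 ligase, DUB or autophagy protein), is fused to a constant NbALFA target handle and induced with 2 ug/mL doxycycline. A FLAG-MCP-GCK-ALFA target and a Myc-MCP standard reporter were transfected, and after 48 h circRNA barcodes were recovered by anti-FLAG and anti-Myc IP and sequenced. The value is the median across barcodes (at least 3 per design) of log2(FLAG/Myc read-proportion ratio), with the two transfection replicates pooled. Negative values mean degradation and positive values mean stabilisation of the target.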

Binder | median log2 fold change
B1 | 0.0454
B2 | -0.418
B3 | -0.32
B4 | -0.777
B5 | -0.466
B6 | -0.469
B7 | 0.115
B8 | -0.0427
B9 | -0.0403
B10 | 0.147
B11 | -0.506
B12 | -0.0469
B13 | 0.0582
B14 | -0.835
B15 | 0.248
B16 | 0.0803
